Hits are enriched below; roughly 5% of the tested compounds scored in any of these assays.
USP10 block: blocks human USP10 ubiquitin-rhodamine cleavage; inhibition, % at 20 µM; purified USP10, Ub-rhodamine fluorescence, 60 min; actives 1.1% (n = 47,000)
USP8 inh: blocks human USP8 ubiquitin-rhodamine cleavage | purified USP8, Ub-rhodamine cleavage fluorescence, 30 min | inhibition, % at 20 µM | actives 4.2% (n = 47,000) | AID 1645853
USP7 block: blocks human USP7 ubiquitin-rhodamine cleavage. actives 0.3% (n = 47,000). purified USP7, Ub-rhodamine cleavage fluorescence. inhibition, % at 20 µM. AID 1645854
UCHL1 inh: inhibitors of human UCHL1 deubiquitinase; P09936; purified UCHL1, Ub-rhodamine cleavage fluorescence; inhibition, % at 20 µM; actives 0.2% (n = 47,000)
Target sequence (P09936 whole entry, looked up): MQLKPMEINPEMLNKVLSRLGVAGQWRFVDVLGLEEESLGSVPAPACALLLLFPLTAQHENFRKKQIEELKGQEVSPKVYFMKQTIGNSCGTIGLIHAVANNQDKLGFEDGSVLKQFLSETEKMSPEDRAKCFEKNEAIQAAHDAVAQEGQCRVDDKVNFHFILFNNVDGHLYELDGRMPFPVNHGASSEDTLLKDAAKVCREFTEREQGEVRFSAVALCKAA
* marks the source's active call; other numbers are inactive results. Rule as the data show it: active = inhibition above about 30%; inactive = the rest.

SMILES	USP10 block	USP8 inh	USP7 block	UCHL1 inh
Cc1c(C)c2ccc(OCC(=O)NCc3ccncc3)c(C)c2oc1=O	0.3	7.0	5.0	3.6
CNc1nccc(-c2ccc(F)cc2)c1C#N	0.6	4.0	-2.4	1.5
Cc1ccc(Cl)cc1NC(=O)CSc1nc2cn(C)nc2c(=O)n1CC1CC1	2.3	61.2*	-30.0	2.0
COc1ccc2c(c1)c(N1CCCC1=O)c(C(=O)NCc1cccc(OC)c1OC)n2C	1.3	8.6	0.6	1.1
O=c1cc(-c2cncc(Br)c2)nc(-c2ccccc2)[nH]1	9.6	34.1*	3.0	1.5
O=C1CC(c2ccco2)Cc2[nH]c(=O)c(-c3nc(-c4ccc(Cl)cc4)cs3)cc21 (stereo unspecified)	-10.3	34.0*	40.7*	13.1
CCOC(=O)c1noc2ncnc(Nc3ccc4c(c3)OCO4)c12	0.4	68.8*	0.6	2.8
COC1CC(OC2C(C)C(=O)OC(C)C(C)C(O)C(C)C(=O)C3(CO3)CC(C)C(OC3OC(C)CC(N(C)C)C3O)C2C)OC(C)C1O (stereo unspecified)	5.7	3.0	3.4	3.2
O=C(Nc1ccc(-c2noc(CCc3ccccc3)n2)cc1)c1ccccc1F	10.9	7.5	9.2	5.4
Cc1cc(CN2CCC3(CC2)CC3c2nnc(-c3cccc(F)c3)o2)on1 (stereo unspecified)	-10.4	-14.6	3.1	-6.1
COc1ccc(-c2csc(-c3cc4c([nH]c3=O)CC(c3ccco3)CC4=O)n2)cc1 (stereo unspecified)	-6.0	-15.6	-34.0	-35.8
Cc1ccc(-n2nnnc2CNC(=O)NCc2ccc(Cl)cc2)cc1	1.3	0.0	-14.0	2.2
Cc1cccc(OCc2nnc(C3(c4ccc(Cl)cc4)CCOCC3)o2)c1	-0.8	-1.8	-40.4	0.6
Cc1ccccc1NC(=O)Cn1ccc2ccn(Cc3ccccc3)c2c1=O	18.7	49.0*	8.3	-4.0
O=C(Nc1ccc2c(c1)OCO2)C1[C@@H]2C(=O)N(c3ccccc3)C(=O)[C@@H]2[C@H]2c3ccccc3C=CN12 (stereo partly specified)	-4.9	49.2*	-139.1	-154.1
COc1ccc(C(=O)/C=C\c2cn(-c3ccccc3)nc2-c2cccs2)cc1	1.4	2.3	13.1	3.1
CC(C)OCCCn1c(=O)c2ccccc2n2c(CCC(=O)NCCc3c[nH]c4ccccc34)nnc12	-0.6	18.6	4.3	5.2
Fc1ccccc1CN1CC[C@H](c2nnc(-c3ccncc3)o2)C1	-1.4	-4.1	-0.3	0.3
Cc1ccc(NC(=O)Nc2ccc(C)n(CC(=O)Nc3cc(C)ccc3C)c2=O)cc1	39.1*	70.1*	17.2	0.0
O=C(Nc1ccccc1)c1sccc1Oc1ccc([N+](=O)[O-])c(C(F)(F)F)c1	7.6	44.4*	-3.6	4.8
Cc1ccc2nc(-c3ccccc3O)c(NCCc3ccccc3)n2c1	7.2	79.6*	-8.4	0.8
O=C(O)c1c(CNC2CCCCCC2)c2ccccc2n1Cc1ccc(F)cc1	-7.8	-17.2	-177.3	44.8*
Cn1cnc(S(=O)(=O)N2CCOC(c3ccc(Nc4ccccn4)cn3)C2)c1 (stereo unspecified)	0.1	-1.1	-1.3	-1.9
COc1ccc2cc(C(C)C(=O)NCc3cccc(NS(N)(=O)=O)c3)ccc2c1 (stereo unspecified)	12.2	45.5*	9.1	8.1
COc1ccc(S(=O)(=O)c2nnn3c2nc(Nc2ccccc2)c2ccccc23)cc1	-6.7	-2.5	-4.9	-7.4
SMILES	USP10 block	USP8 inh	USP7 block	UCHL1 inh
CN1CCN(c2ncc3c(=O)n(CCN4CCOCC4)ccc3n2)CC1	0.0	14.0	4.4	-0.6
O=C(COc1ccc(C2CCCCC2)cc1)Nc1ccc(-c2nn3cnnc3s2)cc1	34.6*	33.2*	8.4	1.4
COc1ccc2cc3c(nc2c1)OC(=O)N(Cc1ccccc1)C3	5.0	31.6*	6.7	1.7
O=c1c(-c2ccc(O)cc2)coc2cc(O)cc(O)c12	1.8	5.6	1.9	-1.8
CCCCNc1ccccc1C(=O)OCc1nnc(-c2cc(-c3ccc(OC)c(OC)c3)nc3ccccc23)o1	-4.1	72.1*	1.7	0.0
Cc1ccc(C(=O)c2cn(CC(=O)Nc3ccccc3)c3ccccc3c2=O)cc1	46.1*	97.3*	16.5	8.6
C=C/C(C)=C/[C@@]1(C)SC(=O)C(C)=C1O	18.3	41.0*	-9.1	21.3
COc1cccc(CC(=O)Nc2cc(F)c3nc(N4CCOCC4)ccc3c2)c1	-3.5	71.6*	-2.9	-1.2

From PubChem
